Data reported in PubChem BioAssay (NCATS).
Results filed as inconclusive are left out. Entries that show only a call come without a potency. Calls of active or inactive are those of the source. Calls come from the whole dose curve; as a rule, active = well fitted curve in the direction sought with a large enough effect; inconclusive = small, poorly fitted or top-dose-only effect, or another doubt; inactive = no such curve, though single readings can be large; an effect the other way counts as inactive or inconclusive.

Tests used:
[1] = target: Aldehyde dehydrogenase, mitochondrial (Homo sapiens) (UniProt P05091); assay: qHTS for Inhibitors of the Aldehyde Dehydrogenase Family (ALDH2) Primary screen (AID 2061308); note: nearly all actives have a fitted effect of over 55% in size
[2] = target: Retinaldehyde dehydrogenase 3 (Homo sapiens) (UniProt P47895); assay: qHTS for Inhibitors of the Aldehyde Dehydrogenase Family (ALDH1A3) Primary screen (AID 2061315)

| Compound | Potency [1] | Potency [2] |
| --- | --- | --- |
| Clc1ccc2ncc(-c3cccc(NC4CCNC4)n3)n2c1 (stereo not given) | inactive | inactive |
| CC(C)Oc1ccc(C(=O)Nc2ccc(-c3nc4ccccc4[nH]3)cc2)cc1 | inactive | inactive |
| COc1ccc(-n2cnc3c(c2=N)C(c2cccc(OC)c2)c2c(ccc4ccccc24)O3)cc1 (stereo not given) | inactive | inactive |
| COc1ccc(C2Nc3ccccc3C(=O)N2Cc2ccc(C(F)(F)F)o2)cc1COc1c(C)cccc1C (stereo not given) | inactive | inactive |
| Cc1nc(NCCO)c2nc(-c3ccccc3)n(CCN(C)C)c2n1 | inactive | inactive |
| N#Cc1c(-c2ccc3ccccc3c2)no[n+]1[O-] | inactive | inactive |
| CC(C)(C)OC(=O)CC(=O)NNC(=O)c1cc2ccccc2[nH]1 | inactive | inactive |
| CCn1c2cc(C)sc2c2cnn(Cc3ccccc3F)c(=O)c21 | inactive | inactive |
| Cn1nnnc1Sc1ncnc2scc(-c3cccc4c3sc3ccccc34)c12 | inactive | inactive |
| c1nc(N2CCCCC2)c2cc(-c3ccc4c(c3)OCO4)ccc2n1 | inactive | inactive |
| CNC1CCC(N(Cc2ccc(OC)c(-c3ccc(C#N)cc3)c2)C(=O)c2sc3ccccc3c2Cl)CC1 (stereo not given) | inactive | inactive |
| COc1ccccc1C1=Nn2c(COc3ccccc3)nnc2SC1 | inactive | inactive |
| Cc1cn(-c2cc(F)cc(NC(=O)c3ccc(C)c(Nc4nccc(-c5cccnc5)n4)c3)c2)cn1 | inactive | inactive |
| O=S(=O)(NCCCCCNS(=O)(=O)c1c(F)cccc1F)c1ccc2c(c1)OCCO2 | inactive | inactive |
| Cc1cc2c(s1)c1cnn(Cc3ccc4ccccc4c3)c(=O)c1n2C | inactive | inactive |
